According to PubChem BioAssay (NCI):
About 79,000 compounds went through this panel and 15% of them were active in at least one assay; those are over-represented in the sample as a whole. Unmarked numbers belong to inactive results. The source made the active and inactive calls. Rule as the data show it: active = growth inhibition above about 70%; inactive = the rest.

Experiment: NCI Yeast Anticancer Drug Screen. Data for the cln2 rad14 strain (AID 165);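 also: 0% = growth equal to vehicle treated cultures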
Conditions: S. cerevisiae cln2 rad14 strain, at 50.0 µM (retest, dose inferred, filed as 5.0), active compounds read high
How it was run: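 Growth of compound-exposed yeast (cln2 rad14 genotype) measured and expressed as inhibition relative to vehicle.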
For `O=CC=C(c1ccccc1)c1ccccc1`, the growth inhibition was 99% (active). In the case of `FC(F)(F)c1nc2nc(Cl)c(Cl)nc2n1CCCN1CCOCC1`, the growth inhibition is reported as 54%. In the case of `BrCC[P+](c1ccccc1)(c1ccccc1)c1ccccc1`, the growth inhibition is reported as 98% (active). With `N#CSc1ccc(S(N)(=O)=O)cc1` the growth inhibition was 82% (active). In the case of `O=[N+]([O-])c1ccc2nc3ccccc3cc2c1`, the growth inhibition is reported as 16%. In the case of `O=C(NC(Nc1ccc(F)c(Cl)c1)(C(F)(F)F)C(F)(F)F)C(C(F)(F)F)C(F)(F)F`, the growth inhibition is reported as 98% (active). In the case of `O=C(/C=C\c1ccc(Cl)cc1Cl)c1cccs1`, the growth inhibition is reported as 27%. With `O=C(NCCCCNCCCNC(=O)c1cc(-c2ccccc2)nc2ccccc12)c1cc(-c2ccccc2)nc2ccccc12` the growth inhibition was 55%. Molecule `NC(=NCc1ccccc1)N/N=C\c1ccnc2ccccc12` has a growth inhibition of 62%. With `CCCCN(CCCC)CCSc1ccc(Cl)cc1` the growth inhibition was 4%. Molecule `COc1cc(C2C3=C(COC3=O)Oc3cc4c(cc32)OCO4)ccc1O` (centres undefined) has a growth inhibition of 43%. In the case of `C#CCCCc1ccccc1`, the growth inhibition is reported as 37%. Work on `CCc1ccc(NS(=O)(=O)c2ccccc2)c([N+](=O)[O-])c1` yielded a growth inhibition of 20%. With `COc1ccc(C2c3cc4c(cc3OC(C)(O)C2C)OCO4)c(OC)c1` (centres undefined) the growth inhibition was 51%. `COC(=O)c1ccc(CCC2=CC(=O)C(Br)=CC2=O)cc1` showed a growth inhibition of 14%. `NNC(=O)CCc1ccc2ccc3ccccc3c2c1` gave a growth inhibition of -15%. Molecule `Cn1c2ccccc2c(=O)c2cc(NC(=O)CCCCC(=O)Nc3ccc4c(c3)c(=O)c3ccccc3n4C)ccc21` has a growth inhibition of 5%. With `CC(CC(C)(C)[N+](C)(C)C)[N+](C)(C)C` (centres undefined) the growth inhibition was 95% (active). For `CC1CCN(CCC(=O)c2ccc(Cl)cc2)CC1`, the growth inhibition was 45%. `CCCCCCCCCCCCCCC(C(=O)[O-])[n+]1ccccc1` (centres undefined) showed a growth inhibition of 26%. With `CNC1C(OC2C(OC3C(O)C(O)C(N=C(N)N)C(O)C3N=C(N)N)OC(C)C2(O)CO)OC(CO)C(O)C1O` (centres undefined) the growth inhibition was 59%. For `O=C(O)c1ccccc1-c1ccccc1C(=O)Nc1ccc2c(c1)Cc1ccccc1-2`, the growth inhibition was 46%. For `O=[N+]([O-])c1cccc2nc3ccccc3c(NCCCN3CCOCC3)c12`, the growth inhibition was 99% (active). `C=CC(C)(O)CCC1C(=C)C(O)CC2C(C)(C)CCCC12C` (centres undefined) gave a growth inhibition of 66%. For `CN1c2ccc(Cl)cc2C(=O)NC1c1ccc([N+](=O)[O-])s1` (centres undefined), the growth inhibition was 96% (active). For `[O-][n+]1c2ccc(O)cc2nc2ccc(Br)cc21`, the growth inhibition was 88% (active). In the case of `O=C1c2ccccc2-c2nc3ccccc3nc21`, the growth inhibition is reported as 52%. With `CCCCN1C(=O)N(c2ccc(OCC)cc2)C2N(CCCC)C1C(C)(C)C2(C)C` (centres undefined) the growth inhibition was 13%. `CO[C@H]1C[C@](C)(O)Cc2cc3c(c(O)c21)C(=O)c1c(O)cc2c(c1C3=O)O[C@@H]1O[C@@]2(C)[C@H](O)[C@@H](N(C)C)[C@@H]1O` showed a growth inhibition of 31%. With `COc1cc2c(cc1[N+](=O)[O-])C(=O)C(Br)(Br)CCC2` the growth inhibition was 98% (active). In the case of `O=C1OC(CCl)CN1/N=C/c1ccc([N+](=O)[O-])o1` (centres undefined), the growth inhibition is reported as 73% (active). In the case of `CN(C)CCOc1ccc2c(c1)C/C(=C/c1ncc([N+](=O)[O-])n1C)C2=O`, the growth inhibition is reported as 74% (active). For `CCCCCCCCCCCCCCCCCCN(C)CC(COP(=O)([O-])OCC[N+](C)(C)C)OC` (centres undefined), the growth inhibition was 98% (active). With `CC(C)c1ccccc1NC(=O)/C(Cl)=C(\Cl)C(=O)O` the growth inhibition was 63%. Molecule `O=[N+]([O-])C(=C(Sc1ccccc1)Sc1ccccc1)C(Cl)=C(Cl)Cl` has a growth inhibition of 33%. In the case of `C(=C\c1ccccc1)/COc1ccccc1C(N1CCOCC1)n1nc2ccccc2n1` (centres undefined), the growth inhibition is reported as 81% (active). Molecule `O=C1C(Nc2ccccc2)=C(Oc2ccccc2)C(=O)c2ccccc21` has a growth inhibition of 1%. With `CCN(CC)CCN1C(=O)c2cccc3cc(OC)cc(c23)C1=O` the growth inhibition was 18%. With `CN(C)Cc1cc(N=Nc2ccc(Cl)cc2)cc(CN(C)C)c1O` the growth inhibition was 98% (active).
